Assay [1] in a line: ATG_GRE_CIS: Attagene CIS-FACTORIAL HepG2 Assay for human Glucocorticoid Response Elements (GRE) (AID 2282947). To be noted: HepG2 GRE cis-reporter, Attagene multiplex mRNA; actives raise or lower the signal. The procedure, abridged:
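Following 24 h chemical exposure of transiently transfected HepG2 cells, total RNA was reverse-transcribed and reporter cDNA amplified, fluorescently labelled and sized by capillary electrophoresis. Signal gain or loss was fitted relative to DMSO vehicle.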

Assay [2] in a line: ATG_M_32_CIS: Attagene CIS-FACTORIAL HepG2 Assay for M32 Transcription Factor (Internal Marker) (AID 2282949).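 Further: background control marker of the multiplexed CIS panel rather than a real target.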 Conditions: HepG2 Attagene cis-factorial M32 reporter, mRNA; actives raise or lower the signal. The method in brief: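 HepG2 cells transiently transfected with multiplexed cis-regulated reporter units, dosed 24 h. Reporter mRNA quantified by RT-PCR, 6-FAM labelling, HpaI digestion and capillary electrophoresis; bidirectional fit vs DMSO.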

Assay [3] can be described thus: ATG_M_06_CIS: Attagene CIS-FACTORIAL HepG2 Assay for M06 Transcription Factor (Internal Marker) (AID 2282950). Conditions: HepG2 Attagene CIS-FACTORIAL M06 internal marker reporter; actives raise or lower the signal. The method in brief: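 Fluorescence-labelled RT-PCR products from cis-promoter reporter units, cut with HpaI and resolved by capillary electrophoresis, give the signal. Cells are human HepG2, dosed for 24 h. Serves as background control, fitted relative to DMSO.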

For assay [4], the target named is Hypoxia-inducible factor 1-alpha (Homo sapiens) (UniProt Q16665). As to the kind of experiment: ATG_HIF1a_CIS: Attagene CIS-FACTORIAL HepG2 Assay for human Hypoxia Inducible Factor 1 (HIF1A) (AID 2282951). To be noted: HepG2 Attagene cis-factorial HIF1a reporter transcription; actives raise or lower the signal. The method in brief:
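Transient MRTU transfection of human HepG2 liver cells, 24 h compound treatment, then total RNA isolation, oligo(dT) reverse transcription, PCR amplification, fluorescent labelling and capillary electrophoresis of reporter fragments. Gain or loss relative to DMSO.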

For assay [5], the target named is Hepatocyte nuclear factor 6 (Homo sapiens) (UniProt Q9UBC0). As to the kind of experiment: ATG_HNF6_CIS: Attagene CIS-FACTORIAL HepG2 Assay for human Hepatocyte Nuclear Factor 6 (HNF6) (AID 2282952). Conditions: HepG2 Attagene cis-factorial HNF6 reporter transcription; actives raise or lower the signal. The method in brief: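 HepG2, transient MRTU transfection (cis promoters); 24 h chemical exposure; total RNA → oligo(dT) RT → PCR → 6-FAM labelling → HpaI cut → CE; bidirectional fit vs DMSO.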

For assay [6], the target named is Heat shock factor protein 1 (Homo sapiens) (UniProt Q00613). Description: ATG_HSE_CIS: Attagene CIS-FACTORIAL HepG2 Assay for human Heat Shock Transcription Factor 1 (HSE) (AID 2282953). To be noted: HepG2 HSE cis-reporter, Attagene RNA transcription; actives raise or lower the signal. The procedure, abridged:
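After a 24 h incubation with test chemical, transfected HepG2 cells were harvested for RNA; reporter transcripts were measured by RT-PCR and capillary electrophoresis. Values reflect gain or loss of signal relative to DMSO.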

A short description of assay [7]: ATG_MRE_CIS: Attagene CIS-FACTORIAL HepG2 Assay for human Metal Responsive Element (MRE) (AID 2282954). Conditions: HepG2 MRE cis-reporter transcription, Attagene multiplex; actives raise or lower the signal. The method in brief: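 Step one: transfect HepG2 with cis-regulated reporter units. Step two: dose 24 h. Step three: isolate RNA, RT-PCR, 6-FAM label, HpaI digest, capillary electrophoresis. Fit bidirectionally to DMSO.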

Assay [8] in a line: ATG_PBREM_CIS: Attagene CIS-FACTORIAL HepG2 Assay for human Phenobarbital-responsive Enhancer Module (PBREM) (AID 2282955). To be noted: HepG2 PBREM cis-reporter, Attagene multiplexed transcription; actives raise or lower the signal. The method in brief:
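Endogenous transcription factors in human liver HepG2 cells drive a PBREM cis-element reporter, whose transcript level after 24 h treatment is quantified by RT-PCR with capillary electrophoresis; activity fitted in both directions against DMSO.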

The target of assay [9] is Paired box protein Pax-6 (Homo sapiens) (UniProt P26367). Description: ATG_Pax6_CIS: Attagene CIS-FACTORIAL HepG2 Assay for human Paired Box 6 (PAX6) (AID 2282956). Conditions: HepG2 CIS-FACTORIAL PAX6 reporter transcription, RNA readout; actives raise or lower the signal. The method in brief: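 HepG2 cells transiently transfected with cis-promoter-driven multiplexed reporter units sensing endogenous transcription factor activity; 24 h chemical exposure. Reporter mRNA quantified by RT-PCR, 6-FAM labelling, HpaI digestion and capillary electrophoresis; bidirectional fit versus DMSO baseline.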

The nature of assay [10]: ATG_PXRE_CIS: Attagene CIS-FACTORIAL HepG2 Assay for human Pregnane X Receptor Element (PXRE) (AID 2282957). To be noted: HepG2 Attagene CIS-FACTORIAL PXRE reporter, mRNA; actives raise or lower the signal. The procedure, abridged:
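Transfect HepG2 with MRTUs (cis promoter elements); dose chemical, incubate 24 h; isolate RNA, RT with oligo(dT), PCR, 6-FAM label, HpaI cut, CE. Gain/loss fit vs DMSO.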

A short description of assay [11]: ATG_PPRE_CIS: Attagene CIS-FACTORIAL HepG2 Assay for human Peroxisome Proliferator-activated Response Element (PPRE) (AID 2282958). Conditions: HepG2 PPRE cis-element reporter, Attagene transcription factor profiling; actives raise or lower the signal. The method in brief: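 HepG2, transient MRTU transfection (cis promoter elements, endogenous TFs). 24 h dosing. RNA → oligo(dT) RT → PCR → 6-FAM primer extension → HpaI digest → CE. Bidirectional fit vs DMSO.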

The nature of assay [12]: ATG_RORE_CIS: Attagene CIS-FACTORIAL HepG2 Assay for human RAR-related Orphan Receptor Element (RORE) (AID 2282959). Conditions: HepG2 Attagene cis-factorial RORE reporter, mRNA; actives raise or lower the signal. The method in brief:
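Transient MRTU transfection of human HepG2 liver cells (FuGene 6); 24 h compound exposure; TriZol RNA, oligo(dT) RT, PCR, FAM labeling, HpaI cut, CE fragment analysis. DMSO = negative control/baseline.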

Assay [13] can be described thus: ATG_Sox_CIS: Attagene CIS-FACTORIAL HepG2 Assay for human SRY-box transcription factor (SOX) (AID 2282960). To be noted: HepG2 Attagene cis-factorial SOX reporter, mRNA; actives raise or lower the signal. The procedure, abridged:
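Endogenous factor activity in human liver HepG2 cells carrying transfected cis-regulated reporter units. RNA taken 24 h post-dose, reverse-transcribed, PCR-amplified and sized by capillary electrophoresis. Gain or loss of signal fitted relative to DMSO.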

The target in assay [14] is Transcription factor Sp1 (Homo sapiens) (UniProt P08047). As to the kind of experiment: ATG_Sp1_CIS: Attagene CIS-FACTORIAL HepG2 Assay for human Specificity Protein 1 (Sp1) (AID 2282961). Conditions: HepG2 Sp1 cis-reporter transcription, actives raise or lower the signal. The method in brief: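 Transient MRTU-transfected HepG2, 24 h compound exposure. Total RNA → oligo(dT) RT → PCR of reporter → 6-FAM primer extension → HpaI digest → CE. Endpoint fitted both directions vs DMSO.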

The nature of assay [15]: ATG_SREBP_CIS: Attagene CIS-FACTORIAL HepG2 Assay for human Sterol Regulatory Element Binding (SREBP) (AID 2282962). To be noted: HepG2 Attagene cis-factorial SREBP reporter, mRNA; actives raise or lower the signal. The procedure, abridged:
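HepG2 cells transiently transfected with multiplexed cis-promoter reporter units sensing endogenous transcription factors; reporter mRNA measured 24 h after dosing by RT-PCR, 6-FAM labeling, HpaI digestion and capillary electrophoresis. Bidirectional fit versus DMSO.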

For assay [16], the target named is Signal transducer and activator of transcription 3 (Homo sapiens) (UniProt P40763). As to the kind of experiment: ATG_STAT3_CIS: Attagene CIS-FACTORIAL HepG2 Assay for human Signal Transducer and Activator of Transcription 3 (STAT3) (AID 2282963). To be noted: HepG2, Attagene cis-factorial STAT3 reporter transcription; actives raise or lower the signal. The procedure, abridged: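 Transcript-level reporter assay. HepG2 transient MRTU transfection, 24 h exposure, fluorescence detection after RT-PCR and CE; DMSO baseline.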

A short description of assay [17]: ATG_TA_CIS: Attagene CIS-FACTORIAL HepG2 Assay for human TA Basal Promoter (AID 2282964). To be noted: HepG2 Attagene CIS-factorial TA basal promoter reporter; actives raise or lower the signal. The method in brief: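 Multiplexed mRNA reporter assay, HepG2, 24 h. Reporter cDNA amplified, 6-FAM primer-extended, HpaI-cut, CE-sized; DMSO = negative control and baseline.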

The nature of assay [18]: ATG_TCF_b_cat_CIS: Attagene CIS-FACTORIAL HepG2 Assay for human T-Cell-Factor with beta-catenin (TCF/b-cat) (AID 2282965). To be noted: HepG2 TCF/beta-catenin cis-reporter transcription, actives raise or lower the signal. The method in brief:
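Using capillary electrophoresis as the read-out, labelled reporter cDNA fragments from transiently transfected HepG2 were sized and quantified. Exposure lasted 24 hours; activity in either direction was referenced to DMSO.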

A short description of assay [19]: ATG_ISRE_CIS: Attagene CIS-FACTORIAL HepG2 Assay for human Interferon Regulatory Factor 1 (IRF1) binding to an Interferon-Stimulated Response Element (ISRE) (AID 2282948). To be noted: HepG2 ISRE cis-reporter (Attagene), mRNA transcription readout; actives raise or lower the signal. The procedure, abridged:
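Transiently transfected HepG2 cells carrying cis-element reporter units, dosed 24 hours. Reporter mRNA quantified by RT-PCR, fluorescent primer extension, HpaI digestion and capillary electrophoresis. Bidirectional fitting relative to DMSO.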

Activity calls are given as the source filed them. How the source made its calls: active means hit-call score of the fitted dose curve at least 0.9, where 1 is the maximum; inactive means score below 0.9.

Sequence of Heat shock factor protein 1 (Homo sapiens) (Q00613 whole entry, looked up): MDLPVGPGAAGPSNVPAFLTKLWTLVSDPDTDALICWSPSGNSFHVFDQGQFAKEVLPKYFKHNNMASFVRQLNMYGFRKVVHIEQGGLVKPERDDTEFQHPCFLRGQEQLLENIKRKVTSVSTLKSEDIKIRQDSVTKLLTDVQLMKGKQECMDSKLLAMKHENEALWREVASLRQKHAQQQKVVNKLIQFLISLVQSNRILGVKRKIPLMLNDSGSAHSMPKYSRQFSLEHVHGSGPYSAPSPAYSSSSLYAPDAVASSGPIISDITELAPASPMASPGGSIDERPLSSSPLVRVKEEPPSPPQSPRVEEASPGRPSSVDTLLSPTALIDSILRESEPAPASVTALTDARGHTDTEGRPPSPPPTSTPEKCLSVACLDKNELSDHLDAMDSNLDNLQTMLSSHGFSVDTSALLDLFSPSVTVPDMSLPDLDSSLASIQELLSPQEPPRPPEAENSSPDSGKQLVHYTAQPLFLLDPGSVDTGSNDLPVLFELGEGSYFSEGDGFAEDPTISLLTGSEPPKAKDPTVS
Sequence of Transcription factor Sp1 (Homo sapiens) (P08047 whole entry, looked up): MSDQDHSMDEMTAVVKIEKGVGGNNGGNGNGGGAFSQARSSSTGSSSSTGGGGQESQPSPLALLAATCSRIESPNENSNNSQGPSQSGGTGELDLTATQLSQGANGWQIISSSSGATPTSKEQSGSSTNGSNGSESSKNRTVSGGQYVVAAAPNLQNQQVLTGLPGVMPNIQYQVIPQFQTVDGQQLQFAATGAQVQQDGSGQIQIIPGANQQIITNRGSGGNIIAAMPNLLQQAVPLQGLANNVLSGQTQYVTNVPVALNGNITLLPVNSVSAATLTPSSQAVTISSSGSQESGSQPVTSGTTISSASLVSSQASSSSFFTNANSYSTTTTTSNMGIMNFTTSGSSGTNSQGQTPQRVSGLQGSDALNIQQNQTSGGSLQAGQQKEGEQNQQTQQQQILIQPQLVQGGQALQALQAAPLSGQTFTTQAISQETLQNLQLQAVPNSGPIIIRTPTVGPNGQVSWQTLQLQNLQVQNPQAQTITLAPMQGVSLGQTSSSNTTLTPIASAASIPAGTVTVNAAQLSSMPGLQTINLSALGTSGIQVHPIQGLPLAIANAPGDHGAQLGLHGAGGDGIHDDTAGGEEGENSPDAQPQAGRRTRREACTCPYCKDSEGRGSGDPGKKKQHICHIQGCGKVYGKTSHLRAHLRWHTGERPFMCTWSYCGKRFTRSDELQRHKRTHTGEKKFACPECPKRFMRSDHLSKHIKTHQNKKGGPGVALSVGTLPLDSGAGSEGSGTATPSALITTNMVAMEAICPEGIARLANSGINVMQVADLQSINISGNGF
Sequence of Paired box protein Pax-6 (Homo sapiens) (P26367 whole entry, looked up): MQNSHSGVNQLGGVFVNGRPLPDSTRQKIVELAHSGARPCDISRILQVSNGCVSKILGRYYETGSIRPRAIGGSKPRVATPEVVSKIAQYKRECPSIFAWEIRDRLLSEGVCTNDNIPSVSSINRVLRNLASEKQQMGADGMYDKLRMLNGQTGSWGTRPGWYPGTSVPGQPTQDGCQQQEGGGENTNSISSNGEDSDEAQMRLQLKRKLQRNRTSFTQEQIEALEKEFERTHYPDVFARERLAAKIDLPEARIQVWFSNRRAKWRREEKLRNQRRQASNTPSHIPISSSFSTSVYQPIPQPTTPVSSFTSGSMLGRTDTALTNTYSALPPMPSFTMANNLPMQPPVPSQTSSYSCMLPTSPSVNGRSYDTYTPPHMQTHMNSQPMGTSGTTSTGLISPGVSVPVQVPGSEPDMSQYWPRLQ
Sequence of Signal transducer and activator of transcription 3 (Homo sapiens) (P40763 whole entry, looked up): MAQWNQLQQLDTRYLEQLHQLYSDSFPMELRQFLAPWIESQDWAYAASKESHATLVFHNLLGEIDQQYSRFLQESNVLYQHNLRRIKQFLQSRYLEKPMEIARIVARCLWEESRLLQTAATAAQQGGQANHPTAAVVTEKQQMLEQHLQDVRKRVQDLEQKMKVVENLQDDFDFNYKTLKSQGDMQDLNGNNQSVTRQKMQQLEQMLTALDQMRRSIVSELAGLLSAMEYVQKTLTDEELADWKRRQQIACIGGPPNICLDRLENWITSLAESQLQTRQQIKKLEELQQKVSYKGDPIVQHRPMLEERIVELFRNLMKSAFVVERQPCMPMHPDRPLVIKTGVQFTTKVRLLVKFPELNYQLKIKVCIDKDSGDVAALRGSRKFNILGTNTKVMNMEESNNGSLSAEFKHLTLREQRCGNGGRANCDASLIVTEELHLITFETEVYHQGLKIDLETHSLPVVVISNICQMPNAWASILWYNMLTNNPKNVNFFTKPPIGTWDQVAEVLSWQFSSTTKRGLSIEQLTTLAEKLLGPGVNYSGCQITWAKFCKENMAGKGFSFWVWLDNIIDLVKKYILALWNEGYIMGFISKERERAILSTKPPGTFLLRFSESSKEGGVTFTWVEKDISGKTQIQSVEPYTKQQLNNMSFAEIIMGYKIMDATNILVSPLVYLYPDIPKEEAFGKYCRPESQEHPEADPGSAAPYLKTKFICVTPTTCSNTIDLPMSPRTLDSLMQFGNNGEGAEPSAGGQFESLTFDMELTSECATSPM
Sequence of Hepatocyte nuclear factor 6 (Homo sapiens) (Q9UBC0 whole entry, looked up): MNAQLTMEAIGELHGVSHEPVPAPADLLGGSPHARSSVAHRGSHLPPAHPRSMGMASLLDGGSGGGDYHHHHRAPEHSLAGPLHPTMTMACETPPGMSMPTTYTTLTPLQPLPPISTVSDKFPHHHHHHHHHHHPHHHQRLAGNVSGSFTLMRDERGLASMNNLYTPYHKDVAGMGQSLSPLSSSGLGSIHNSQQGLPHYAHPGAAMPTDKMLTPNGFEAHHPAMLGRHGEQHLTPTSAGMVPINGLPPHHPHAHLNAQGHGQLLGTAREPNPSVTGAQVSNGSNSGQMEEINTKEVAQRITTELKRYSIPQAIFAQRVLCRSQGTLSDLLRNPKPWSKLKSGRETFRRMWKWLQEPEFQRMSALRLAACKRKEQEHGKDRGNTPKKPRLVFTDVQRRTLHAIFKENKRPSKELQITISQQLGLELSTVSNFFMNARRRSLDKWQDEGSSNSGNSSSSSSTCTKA
Sequence of Hypoxia-inducible factor 1-alpha (Homo sapiens) (Q16665 whole entry, looked up, the tested form may be a part): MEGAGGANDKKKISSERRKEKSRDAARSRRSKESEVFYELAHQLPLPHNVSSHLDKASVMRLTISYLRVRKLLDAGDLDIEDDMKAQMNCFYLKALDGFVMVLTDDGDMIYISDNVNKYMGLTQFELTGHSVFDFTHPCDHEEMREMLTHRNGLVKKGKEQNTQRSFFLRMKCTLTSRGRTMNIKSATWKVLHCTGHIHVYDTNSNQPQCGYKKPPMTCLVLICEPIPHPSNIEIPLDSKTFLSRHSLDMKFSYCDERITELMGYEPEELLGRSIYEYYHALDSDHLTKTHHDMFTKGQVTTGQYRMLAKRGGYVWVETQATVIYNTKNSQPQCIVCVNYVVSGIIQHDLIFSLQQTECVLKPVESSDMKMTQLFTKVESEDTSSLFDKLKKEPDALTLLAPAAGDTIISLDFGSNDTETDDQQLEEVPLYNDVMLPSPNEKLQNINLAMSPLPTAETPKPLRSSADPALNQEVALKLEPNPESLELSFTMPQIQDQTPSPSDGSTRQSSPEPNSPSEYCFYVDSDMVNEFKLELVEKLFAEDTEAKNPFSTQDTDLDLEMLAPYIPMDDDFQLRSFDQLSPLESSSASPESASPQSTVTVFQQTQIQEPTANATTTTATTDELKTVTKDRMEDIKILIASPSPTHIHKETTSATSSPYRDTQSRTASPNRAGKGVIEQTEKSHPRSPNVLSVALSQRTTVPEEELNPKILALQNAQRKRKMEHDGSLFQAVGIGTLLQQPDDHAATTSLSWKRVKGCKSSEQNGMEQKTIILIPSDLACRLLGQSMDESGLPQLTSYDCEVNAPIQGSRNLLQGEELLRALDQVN

In the case of `Cc1ccc(C(=O)O)o1`, the call in [1], in assay [2], in [3], in assay [4], in assay [5] and in assay [6] was inactive. The molecule was called inactive in assay [7], in [8], in assay [9], in assay [10], in assay [11] and in assay [12]. Moreover, the outcome in assay [13], in [14], in assay [15], in [16], in assay [17] and in [18] was inactive.

As usually defined, the AC50 is the midpoint of the concentration-response curve, whichever way the signal moves. Take `C=CCOc1nc(OCC=C)nc(OCC=C)n1`: the molecule was classed as inactive in assay [1], in assay [19], in assay [2], in assay [3], in assay [5] and in assay [6]. The outcome in assay [7], in [9], in assay [11], in assay [12], in assay [13] and in assay [14] was inactive. For the same molecule, the molecule was classed as inactive in assay [15], in [16] and in assay [18]. Besides, the AC50 in [10] was 17.2 µM (active).

Turning to `CCCCOCCOCCSC#N`, the molecule was called inactive in assay [1], in assay [19], in assay [3], in assay [4], in assay [5] and in assay [7]. The outcome in assay [8], in [9], in assay [11], in assay [12], in [13] and in [14] was inactive. Besides, the result in [15], in assay [16], in [17] and in assay [18] was inactive. Further, the AC50 in assay [10] was 1.92 µM (active).

For the molecule `O=C=NC1CCC(CC2CCC(N=C=O)CC2)CC1` (centres undefined), the call in [1], in [19], in assay [3], in assay [5], in assay [7] and in [9] was inactive. In addition, the call in assay [10], in [13], in assay [14] and in assay [15] was inactive. The AC50 in assay [2] was 164 µM (active); in [8] it was 63.1 µM (active); in [11], 68.9 µM (active); in assay [12] it was 69.6 µM (active); in assay [18], 69.3 µM (active).

In the case of `CC(C)Oc1ccccc1O`, the call in [1], in [19], in assay [3], in assay [4], in [5] and in assay [6] was inactive. Moreover, the result in [7], in assay [8], in assay [9], in [12], in [13] and in assay [14] was inactive. The molecule was called inactive in [15], in assay [16] and in [18]. Further, in assay [10], the AC50 was 39.4 µM (active).

Take `CC(=O)Nc1ccc(CC(=O)O)cc1`: the outcome in assay [1], in [19], in assay [2], in assay [3], in [5] and in [6] was inactive. Moreover, the result in assay [8], in assay [9], in assay [10], in assay [12], in [13] and in assay [14] was inactive. Also, the call in [15], in assay [16] and in [17] was inactive.

On to `O=C(O)c1cn(-c2ccc(F)cc2)c2cc(N3CCNCC3)c(F)cc2c1=O`, for which the molecule was called inactive in assay [1], in assay [19], in [3], in assay [4], in assay [5] and in [6]. Moreover, the result in assay [7], in [9], in assay [10], in assay [11], in assay [12] and in assay [13] was inactive. In addition, the result in [14], in [15], in [16], in [17] and in assay [18] was inactive.

Consider `CC[C@]12CCCN3CCc4c(n(c5ccccc45)[C@@](O)(C(=O)OC)C1)[C@@H]32`, for which the outcome in [1], in assay [19], in assay [2], in assay [3], in assay [5] and in [7] was inactive. For the same molecule, the molecule was called inactive in [9], in [13], in assay [14], in [15], in assay [16] and in [17]. Also, the molecule was classed as inactive in [18]. Besides, the results for the AC50 in assay [6] and in [10] were 159 µM (active) and 7.96 µM (active), respectively.

(Values after PubChem BioAssay (EPA / NIEHS).)
